In ChEMBL document CHEMBL1961873, “Compounds: GSK PKIS; Assays: Nanosyn kinase panel” (2012) one finds inhibition data, which are given here for 20 compounds.

Assay [1] has as its target Calcium/calmodulin-dependent protein kinase type II subunit alpha (Homo sapiens) (UniProt Q9UQM7). To be noted: at 1 µM.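 Also: reported value is a mean percent inhibition of CAMK2A.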
Assay [2] has as its target Calcium/calmodulin-dependent protein kinase type II subunit delta (Homo sapiens) (UniProt Q13557). To be noted: at 0.1 µM.
Assay [3] shares this target. As to conditions: at 1 µM.
Assay [4] has as its target T1, Calcium/calmodulin-dependent protein kinase type IV (Homo sapiens) (UniProt Q16566).
T1 sequence (whole entry): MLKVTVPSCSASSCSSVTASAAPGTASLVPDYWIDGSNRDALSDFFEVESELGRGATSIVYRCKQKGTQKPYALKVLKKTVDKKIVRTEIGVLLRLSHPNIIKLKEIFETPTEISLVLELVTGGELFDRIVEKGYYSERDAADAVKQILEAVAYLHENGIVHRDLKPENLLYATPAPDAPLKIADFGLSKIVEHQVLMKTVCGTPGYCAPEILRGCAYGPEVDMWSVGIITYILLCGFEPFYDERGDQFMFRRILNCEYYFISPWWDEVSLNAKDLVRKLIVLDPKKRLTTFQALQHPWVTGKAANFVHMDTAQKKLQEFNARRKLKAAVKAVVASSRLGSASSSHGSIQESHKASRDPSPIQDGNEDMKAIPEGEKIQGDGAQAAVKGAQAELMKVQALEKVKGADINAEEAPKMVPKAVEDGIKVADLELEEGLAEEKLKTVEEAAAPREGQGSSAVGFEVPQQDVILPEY
As to conditions: at 0.1 µM.

The target of assay [5] is T1, Calcium/calmodulin-dependent protein kinase type IV (Homo sapiens). As to conditions: at 1 µM.
In assay [6] the target is T2, Serine/threonine-protein kinase Chk1 (Homo sapiens) (UniProt O14757).
T2 sequence (whole entry): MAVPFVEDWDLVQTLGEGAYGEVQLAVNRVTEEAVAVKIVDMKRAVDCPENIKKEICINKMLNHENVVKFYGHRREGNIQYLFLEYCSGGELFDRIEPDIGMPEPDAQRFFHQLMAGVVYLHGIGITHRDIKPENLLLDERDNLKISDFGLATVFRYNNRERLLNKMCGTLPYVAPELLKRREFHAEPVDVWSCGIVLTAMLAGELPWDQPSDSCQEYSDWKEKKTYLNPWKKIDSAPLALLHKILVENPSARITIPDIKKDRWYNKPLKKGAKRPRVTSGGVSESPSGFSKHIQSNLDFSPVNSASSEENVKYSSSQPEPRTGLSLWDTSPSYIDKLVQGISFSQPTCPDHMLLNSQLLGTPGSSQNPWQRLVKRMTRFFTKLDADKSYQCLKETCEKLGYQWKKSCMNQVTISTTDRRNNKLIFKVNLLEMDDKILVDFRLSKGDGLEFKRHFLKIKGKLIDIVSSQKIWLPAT
To be noted: at 0.1 µM.

Assay [7] has as its target T2, Serine/threonine-protein kinase Chk1 (Homo sapiens). As to conditions: at 1 µM.
Assay [8] deals with Serine/threonine-protein kinase Chk2 (Homo sapiens) (UniProt O96017). To be noted: at 0.1 µM.
Assay [9] has the same target. As to conditions: at 1 µM.
The target of assay [10] is Death-associated protein kinase 1 (Homo sapiens) (UniProt P53355). To be noted: at 0.1 µM.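 Also: reported figure is the mean inhibition of DAPK1.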

“And” between values parts separate entries of the source, which are not always exact repeats. Identical values can stand only once.

Serine/threonine-protein kinase Chk2 (Homo sapiens), sequence (O96017 whole entry): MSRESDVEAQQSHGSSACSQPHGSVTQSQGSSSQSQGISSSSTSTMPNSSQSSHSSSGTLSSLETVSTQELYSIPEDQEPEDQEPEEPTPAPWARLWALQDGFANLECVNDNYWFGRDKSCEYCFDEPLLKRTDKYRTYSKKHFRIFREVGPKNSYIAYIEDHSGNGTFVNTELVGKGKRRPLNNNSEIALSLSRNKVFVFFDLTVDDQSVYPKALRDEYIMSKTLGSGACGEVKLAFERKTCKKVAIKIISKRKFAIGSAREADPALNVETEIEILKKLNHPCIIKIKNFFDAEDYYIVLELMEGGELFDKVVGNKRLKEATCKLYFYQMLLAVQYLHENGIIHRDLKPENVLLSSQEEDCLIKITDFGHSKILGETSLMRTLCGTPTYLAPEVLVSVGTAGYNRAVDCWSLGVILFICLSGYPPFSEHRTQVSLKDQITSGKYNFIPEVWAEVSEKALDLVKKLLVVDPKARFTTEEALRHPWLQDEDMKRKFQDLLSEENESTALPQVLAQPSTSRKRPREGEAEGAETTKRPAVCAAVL
Death-associated protein kinase 1 (Homo sapiens), sequence (P53355 whole entry, looked up): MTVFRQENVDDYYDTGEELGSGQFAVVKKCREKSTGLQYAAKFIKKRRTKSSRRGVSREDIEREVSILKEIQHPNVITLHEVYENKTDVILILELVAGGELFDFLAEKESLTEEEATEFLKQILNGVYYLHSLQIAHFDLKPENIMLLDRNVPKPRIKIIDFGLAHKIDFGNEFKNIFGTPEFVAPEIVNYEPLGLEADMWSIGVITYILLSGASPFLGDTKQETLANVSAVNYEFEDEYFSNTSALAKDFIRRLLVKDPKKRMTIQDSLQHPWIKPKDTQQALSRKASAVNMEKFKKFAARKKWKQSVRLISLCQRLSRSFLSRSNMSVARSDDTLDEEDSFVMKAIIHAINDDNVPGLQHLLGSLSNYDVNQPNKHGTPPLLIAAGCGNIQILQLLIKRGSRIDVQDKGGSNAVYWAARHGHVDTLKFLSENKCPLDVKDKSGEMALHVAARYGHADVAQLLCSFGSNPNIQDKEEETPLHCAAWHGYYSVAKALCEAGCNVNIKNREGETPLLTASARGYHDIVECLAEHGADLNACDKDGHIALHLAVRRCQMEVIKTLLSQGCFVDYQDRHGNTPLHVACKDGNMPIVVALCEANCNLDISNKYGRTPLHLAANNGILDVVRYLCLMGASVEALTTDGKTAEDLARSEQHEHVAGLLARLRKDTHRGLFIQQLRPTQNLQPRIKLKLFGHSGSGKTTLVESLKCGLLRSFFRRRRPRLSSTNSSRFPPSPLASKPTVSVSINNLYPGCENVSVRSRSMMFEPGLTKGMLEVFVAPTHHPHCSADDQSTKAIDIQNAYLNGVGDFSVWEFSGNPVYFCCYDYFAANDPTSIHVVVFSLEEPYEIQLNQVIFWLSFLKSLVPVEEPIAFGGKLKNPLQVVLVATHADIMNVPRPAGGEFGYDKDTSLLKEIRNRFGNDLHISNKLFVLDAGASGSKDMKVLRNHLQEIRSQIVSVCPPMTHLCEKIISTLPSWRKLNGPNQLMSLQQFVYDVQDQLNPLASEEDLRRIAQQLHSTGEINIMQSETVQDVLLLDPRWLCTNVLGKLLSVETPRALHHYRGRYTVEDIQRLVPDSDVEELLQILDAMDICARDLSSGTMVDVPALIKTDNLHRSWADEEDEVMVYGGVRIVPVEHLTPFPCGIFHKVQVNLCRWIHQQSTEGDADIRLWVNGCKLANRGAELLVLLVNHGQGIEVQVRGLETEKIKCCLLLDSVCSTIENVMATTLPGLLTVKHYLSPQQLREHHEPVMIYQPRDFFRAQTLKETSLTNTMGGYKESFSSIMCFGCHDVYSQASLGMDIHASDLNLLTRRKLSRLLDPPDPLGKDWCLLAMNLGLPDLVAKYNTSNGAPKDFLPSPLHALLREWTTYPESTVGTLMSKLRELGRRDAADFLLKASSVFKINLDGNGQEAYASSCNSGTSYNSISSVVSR
Calcium/calmodulin-dependent protein kinase type II subunit delta (Homo sapiens), sequence (Q13557 whole entry): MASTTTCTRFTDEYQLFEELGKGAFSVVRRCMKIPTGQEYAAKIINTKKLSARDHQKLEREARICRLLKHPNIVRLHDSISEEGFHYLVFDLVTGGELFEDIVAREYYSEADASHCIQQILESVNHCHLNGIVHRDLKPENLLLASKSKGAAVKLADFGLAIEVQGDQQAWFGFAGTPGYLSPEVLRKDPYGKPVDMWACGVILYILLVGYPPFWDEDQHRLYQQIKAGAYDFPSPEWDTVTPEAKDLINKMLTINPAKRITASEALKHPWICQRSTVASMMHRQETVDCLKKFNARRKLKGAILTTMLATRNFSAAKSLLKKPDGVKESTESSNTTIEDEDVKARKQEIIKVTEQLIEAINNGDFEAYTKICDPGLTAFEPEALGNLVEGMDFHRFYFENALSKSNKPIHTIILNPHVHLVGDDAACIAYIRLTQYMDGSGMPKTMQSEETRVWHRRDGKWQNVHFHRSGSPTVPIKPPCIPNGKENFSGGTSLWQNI
Calcium/calmodulin-dependent protein kinase type II subunit alpha (Homo sapiens), sequence (Q9UQM7 whole entry): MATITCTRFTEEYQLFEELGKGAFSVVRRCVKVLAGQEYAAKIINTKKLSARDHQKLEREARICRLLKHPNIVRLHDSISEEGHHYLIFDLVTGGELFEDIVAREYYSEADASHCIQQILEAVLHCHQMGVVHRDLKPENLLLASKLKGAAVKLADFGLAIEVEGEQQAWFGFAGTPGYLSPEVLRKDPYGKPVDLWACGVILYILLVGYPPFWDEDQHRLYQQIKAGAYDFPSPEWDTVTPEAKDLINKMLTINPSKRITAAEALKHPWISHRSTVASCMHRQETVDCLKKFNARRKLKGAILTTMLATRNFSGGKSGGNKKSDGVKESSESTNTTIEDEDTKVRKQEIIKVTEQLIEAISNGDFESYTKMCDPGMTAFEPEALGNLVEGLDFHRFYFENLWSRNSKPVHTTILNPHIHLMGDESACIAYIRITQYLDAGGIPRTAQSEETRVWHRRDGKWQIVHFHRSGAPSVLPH

As usually defined, the inhibition is the relative decrease from the control value, in per cent. In the case of `CS(=O)(=O)Nc1ccc(-c2ccc3c(NC(=O)C4CC4)n[nH]c3c2)cc1`, the inhibition was 3.84% in assay [1]; 3.65% in [2]; 3.38% in [3]; -0.67% in assay [4]; -0.43% in [5]; 1.65% in [6]. The inhibition in assay [7] came out at 1.61%; in assay [8] it was 4.58%; in assay [9], 7.38%; in [10] it was 2.51%.
Consider `COc1ccc(-c2nn3ncccc3c2-c2ccnc(Nc3ccc(F)c(F)c3)n2)cc1`, for which the inhibition in [1] was 4.43%; in [2], 3.14%; in [3], 7.4%; in assay [4], -3.18%; in assay [5], -4.79%; in assay [6], 3.76%. Further, the inhibition in assay [7] is 8.64%; in [8], 6.74%; in assay [9], 7.89%; in [10], 4.63%.
As to `CCN1CCC(C(=O)Nc2n[nH]c3nnc(-c4cccc(F)c4F)cc23)CC1`, the inhibition was -1.33% in assay [1]; -0.8% in [2]; -0.61% in [3]; 0.3% in assay [4]; -1.03% in [5]; -2.25% in assay [6]. Moreover, the inhibition was 0.59% in assay [7], -0.57% in [8], 0.65% in assay [9] and -0.72% in [10].
Regarding `COc1cc(Nc2ncc(-c3ccccc3)o2)cc(OC)c1`, the inhibition is 1.52% in assay [1]; 3.94% in assay [2]; 7.34% in [3]; -1.03% in [4]; -1.65% in [5]; 1.69% in [6]. Moreover, the inhibition in [7] was 0.7%; in assay [8] it was 4.6%; in assay [9], 5.38%; in assay [10] it was 2.51%.
On to `COc1ccc(Nc2ncc(-c3ccccc3)o2)cc1OC`, for which the inhibition was 4.71% in [1]; 0.93% in assay [2]; 8.26% in assay [3]; -0.62% in [4]; 1.46% in assay [5]; -0.04% in assay [6]. The inhibition is 50.5% in assay [7], -0.14% in assay [8], 2.24% in [9] and 1.44% in assay [10].
Turning to `CCS(=O)(=O)c1ccc(OC)c(Nc2ncc(-c3cccc(F)c3)o2)c1`, the inhibition was 5.43% in [1]; 4.73% in assay [2]; 10.6% in assay [3]; -0.92% in assay [4]; 1.07% in [5]; 3.94% in assay [6]. Besides, the inhibition in assay [7] is 12.9%; in assay [8], 2.75%; in assay [9], 4.65%; in [10], 7.21%.
As for `CN1CCN(Cc2ccc(-c3cc4ncnc(Nc5ccc(OCc6cccc(F)c6)c(Cl)c5)c4s3)o2)CC1`, the inhibition in [1] is 5.07% and 4.38%; in [2], 1.16% and 3.96%; in assay [3] it was 3.36% and 5.38%; in assay [4], -0.07% and -1.54%; in assay [5] it was 2.1% and 1.05%; in assay [6], 8.64% and 3.56%. Also, the inhibition in assay [7] was 7.78% and 8.12%; in assay [8], 9.39% and 5.57%; in assay [9], 28.6% and 26.4%; in assay [10], 9.3% and 6.62%.
For `Cc1cc(O)cc(C)c1/C=C/c1cncc(C(=O)OC(C)(C)C)c1`, the inhibition in assay [1] amounted to 3.26%; in assay [2], 2.39%; in assay [3] it was 5.41%; in assay [4], 0.08%; in assay [5], 1.35%; in [6] it was 2.4%. Besides, the inhibition in [7] turned out to be 3.47%; in assay [8], 0.86%; in [9], 2.31%; in [10] it was 1.5%.
Turning to `CS(=O)(=O)Nc1ccc(-c2cc(-c3ccccc3)cc(C(N)=O)c2N)cc1`, the inhibition in assay [1] is -1.32%; in [2] it was 0.44%; in assay [3], 1.39%; in [4], -3.34%; in [5], -0.72%; in assay [6] it was 3.76%. Besides, the inhibition in assay [7] came out at 0.63%; in assay [8] it was 1.07%; in assay [9] it was 1.94%; in assay [10], 2.28%.
For the compound `CN1CCC(n2cnc(-c3ccc(F)cc3)c2-c2ccnc(NCCO)n2)CC1`, the inhibition in assay [1] was 3.86%; in assay [2] it was 1.32%; in [3], 3.99%; in assay [4] it was -3.49%; in assay [5] it was -5.99%; in assay [6], 1.6%. Further, the inhibition worked out at 6.89% in assay [7], 4.1% in assay [8], 5.51% in [9] and 4.37% in [10].
In the case of `O=C(Nc1n[nH]c2nnc(-c3cccnc3)cc12)C1CC1`, the inhibition in assay [1] is 1.88%; in assay [2] it was -1.25%; in [3] it was 1.45%; in assay [4], 1.28%; in [5], 0.43%; in [6], 0.7%. Besides, the inhibition in [7] was -2.5%; in [8], -1.27%; in assay [9] it was -0.14%; in [10], -1.32%.
Turning to `COC(=O)Nc1nc2ccc(Oc3ccc(NC(=O)Nc4cc(C(F)(F)F)ccc4F)cc3)cc2s1`, the inhibition in assay [1] was 0.75%; in [2], 0.25%; in assay [3], 1.63%; in assay [4], 0.98%; in assay [5], 2.48%; in assay [6], -6.7%. The inhibition is 0.48% in assay [7], -0.62% in [8], -0.04% in assay [9] and -0.48% in assay [10].
Take `CS(=O)(=O)CCNCc1ccc(-c2ccc3ncnc(Nc4ccc(OCc5ccccc5)cc4)c3c2)o1`: the inhibition in assay [1] was -1%; in assay [2], 2.72%; in assay [3], 1.68%; in assay [4] it was 2.07%; in assay [5], -0.36%; in assay [6], -1.5%. Besides, the inhibition in [7] came to 0.28%; in assay [8] it was 3.41%; in assay [9], 12.9%; in assay [10] it was 3.08%.
In the case of `COc1cccc(Nc2nccc(-c3cnn4ncccc34)n2)c1`, the inhibition was 13.8% in assay [1]; 6.9% in assay [2]; 35.4% in assay [3]; -0.56% in assay [4]; -1.54% in [5]; -2.67% in assay [6]. Besides, the inhibition in [7] was 3.93%; in assay [8] it was 1.92%; in assay [9], 11.2%; in assay [10], -0.58%.
With `c1cnn2ncc(-c3ccnc(NCCCN4CCOCC4)n3)c2c1`, the inhibition in [1] was 6.81%; in assay [2] it was 3.65%; in assay [3], 3.72%; in [4], -0.02%; in assay [5] it was -0.41%; in assay [6] it was 0.25%. Moreover, the inhibition is 1.83% in [7], 2.74% in assay [8], 3.47% in assay [9] and -0.4% in assay [10].
Regarding `COc1cc2c(cc1Nc1nc(Nc3cccc(F)c3C(N)=O)c3cc[nH]c3n1)N(C(=O)CN1CCN(C(C)C)CC1)CC2`, the inhibition in assay [1] was 8.11%; in assay [2] it was 2.82%; in assay [3], 7.41%; in assay [4] it was 2.31%; in [5], 7.37%; in [6], -0.51%. Further, the inhibition in assay [7] is 4.94%; in assay [8], 6.05%; in assay [9] it was 29.8%; in assay [10], 2.3%.
On to `O=C(O[C@H]1CN[C@H](C#Cc2cc3ncnc(Nc4ccc(OCc5cccc(F)c5)c(Cl)c4)c3s2)C1)N1CCOCC1`, for which the inhibition was 3.21% in assay [1]; 3.54% in assay [2]; 2.65% in assay [3]; -1.14% in [4]; -3.95% in assay [5]; -1.89% in assay [6]. For the same compound, the inhibition was -1.17% in [7], -1.01% in assay [8], 2.28% in assay [9] and -1.79% in [10].
Take `Cc1ccc(-c2cc3c(NC(=O)C4CC4)ncnc3o2)cc1`: the inhibition in [1] is 4.25%; in assay [2], 3.37%; in [3], 3.7%; in assay [4], -0.74%; in assay [5] it was 30.3%; in [6] it was -0.37%. Moreover, the inhibition in [7] worked out at 3.47%; in assay [8], 2.56%; in assay [9], 5.07%; in [10], 3.63%.
For `CCOc1ccc2c(-c3ccnc(Nc4cc(OC)cc(C(F)(F)F)c4)n3)cnn2n1`, the inhibition is -0.03% in [1]; 0.7% in [2]; 1.42% in assay [3]; 1.18% in [4]; -0.28% in assay [5]; 3.19% in assay [6]. Further, the inhibition in assay [7] is 1.38%; in assay [8], -0.97%; in assay [9], 0.04%; in [10], 0.8%.
Take `O=C1Nc2ccccc2/C1=C1\CCc2cc(O)ccc21`: the inhibition in assay [1] was 8.04%; in assay [2], 6.22%; in assay [3], 13%; in [4] it was 0.46%; in assay [5] it was -0.69%; in [6], -1.18%. Also, the inhibition in assay [7] was 9.92%; in [8], 1.37%; in [9], 21.3%; in assay [10] it was -1.94%.
